ChEMBL document CHEMBL3988442, “University of Dundee, Small-Polar-MMV Screening Library” (2021)
For some assays here: Potency and affinity values are given separately.

Assays:
Design in all cases: scale not given: direction of the effect not stated beside the values
[1] = molecular target: Protein translocase subunit SecA (Escherichia coli (strain K12)) (UniProt P10408); assay: Assay to Identify E. coli SecA ATPase Inhibitors; format: functional; conditions: 30 µM
[2] = molecular target: T1, Ubiquitin-activating enzyme e1, putative (Leishmania donovani (strain BPK282A1)) (UniProt E9BSI1); assay: Leishmania donovani Ubiquitin Activating Enzyme (LdE1); format: functional; conditions: 30 µM
T1 sequence (whole entry): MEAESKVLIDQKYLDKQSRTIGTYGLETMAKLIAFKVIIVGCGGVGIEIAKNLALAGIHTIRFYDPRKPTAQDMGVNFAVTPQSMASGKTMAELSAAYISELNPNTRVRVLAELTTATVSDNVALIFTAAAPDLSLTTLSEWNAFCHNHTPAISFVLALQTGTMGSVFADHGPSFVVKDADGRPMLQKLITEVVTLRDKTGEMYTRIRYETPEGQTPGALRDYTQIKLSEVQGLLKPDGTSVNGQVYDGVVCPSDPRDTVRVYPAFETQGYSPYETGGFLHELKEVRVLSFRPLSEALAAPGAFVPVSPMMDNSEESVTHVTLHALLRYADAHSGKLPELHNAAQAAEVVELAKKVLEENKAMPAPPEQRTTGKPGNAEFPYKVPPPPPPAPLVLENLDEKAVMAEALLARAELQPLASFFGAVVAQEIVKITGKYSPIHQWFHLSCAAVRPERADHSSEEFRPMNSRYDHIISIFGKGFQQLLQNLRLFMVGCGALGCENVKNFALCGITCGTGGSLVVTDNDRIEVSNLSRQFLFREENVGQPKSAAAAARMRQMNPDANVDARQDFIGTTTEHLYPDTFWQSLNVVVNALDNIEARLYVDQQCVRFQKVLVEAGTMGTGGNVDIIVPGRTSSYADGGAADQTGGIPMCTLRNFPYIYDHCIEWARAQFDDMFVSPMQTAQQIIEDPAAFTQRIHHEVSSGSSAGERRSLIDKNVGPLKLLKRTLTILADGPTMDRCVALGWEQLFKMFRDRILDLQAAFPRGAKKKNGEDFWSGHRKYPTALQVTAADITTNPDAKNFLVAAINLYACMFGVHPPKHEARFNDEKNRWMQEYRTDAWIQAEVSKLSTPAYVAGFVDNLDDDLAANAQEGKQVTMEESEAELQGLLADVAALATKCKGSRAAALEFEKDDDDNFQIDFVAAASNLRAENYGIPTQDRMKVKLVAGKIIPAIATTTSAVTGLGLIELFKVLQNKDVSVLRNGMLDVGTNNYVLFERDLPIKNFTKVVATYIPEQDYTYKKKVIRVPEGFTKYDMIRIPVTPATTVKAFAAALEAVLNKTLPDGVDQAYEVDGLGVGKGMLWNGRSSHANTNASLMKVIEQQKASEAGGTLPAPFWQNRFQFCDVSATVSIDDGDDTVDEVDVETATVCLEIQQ

[3] = molecular target: AMP-activated protein kinase, AMPK (Homo sapiens) (UniProt P54646+O43741+P54619+Q9UGJ0+Q9Y478+Q13131+Q9UGI9); assay: AMP-dependent Kinase enzyme assay. An in vitro enzyme assay that detects ADP turnover that is directly proportional to AMPK activity. This uses naive AMPK that is activated during the assay with MK-8722; format: functional; conditions: 30 µM
[4] = molecular target: Sialic acid-binding Ig-like lectin 9 (Homo sapiens) (UniProt Q9Y336); assay: Hs-Siglec9 ALPHAscreen SOP 20170721; conditions: 10 µM
Sialic acid-binding Ig-like lectin 9 (Homo sapiens), sequence (Q9Y336 whole entry): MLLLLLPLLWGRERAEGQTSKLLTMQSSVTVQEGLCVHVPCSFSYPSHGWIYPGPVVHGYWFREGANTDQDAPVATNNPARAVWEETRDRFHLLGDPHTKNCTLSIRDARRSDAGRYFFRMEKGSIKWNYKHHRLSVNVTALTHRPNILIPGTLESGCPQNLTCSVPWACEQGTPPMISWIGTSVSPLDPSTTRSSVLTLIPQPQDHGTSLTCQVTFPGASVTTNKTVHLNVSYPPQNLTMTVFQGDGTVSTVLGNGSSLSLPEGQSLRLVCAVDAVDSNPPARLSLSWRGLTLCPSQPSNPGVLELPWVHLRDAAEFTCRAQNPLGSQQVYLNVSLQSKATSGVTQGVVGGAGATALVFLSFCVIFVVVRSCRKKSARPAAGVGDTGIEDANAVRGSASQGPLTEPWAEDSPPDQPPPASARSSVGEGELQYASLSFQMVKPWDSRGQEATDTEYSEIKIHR

Trypanosoma cruzi = assay: Trypanosoma cruzi phosphomannomutase and mannose-1-phosphate guanylyltransferase assay; format: functional; conditions: 10 µM
[5] = molecular target: T2, Arginase-2, mitochondrial (Homo sapiens) (UniProt P78540); assay: in vitro enzyme assay to detect the production of urea directly proportional to the activity of Arginase II; format: functional; conditions: 33.3 µM; note: in the data most compounds retested in dose-response had high values
T2 sequence (whole entry): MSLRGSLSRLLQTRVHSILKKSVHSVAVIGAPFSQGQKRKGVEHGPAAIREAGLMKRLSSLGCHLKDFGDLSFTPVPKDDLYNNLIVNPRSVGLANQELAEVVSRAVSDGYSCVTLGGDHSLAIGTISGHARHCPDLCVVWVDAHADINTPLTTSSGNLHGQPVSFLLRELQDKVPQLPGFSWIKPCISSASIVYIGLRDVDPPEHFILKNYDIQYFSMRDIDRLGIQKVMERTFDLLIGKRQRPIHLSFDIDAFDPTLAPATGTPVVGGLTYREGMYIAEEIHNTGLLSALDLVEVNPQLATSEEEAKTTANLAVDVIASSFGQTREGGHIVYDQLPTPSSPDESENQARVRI

[6] = molecular target: T3, Proteasome subunit beta (Trypanosoma cruzi) (UniProt O96673); assay: Trypanosoma cruzi proteasome chymotrypsin-like activity (TcProtChymo) assay.; note: in the data most compounds retested in dose-response had high values; format: functional; conditions: 9.37 µM
T3 sequence (whole entry): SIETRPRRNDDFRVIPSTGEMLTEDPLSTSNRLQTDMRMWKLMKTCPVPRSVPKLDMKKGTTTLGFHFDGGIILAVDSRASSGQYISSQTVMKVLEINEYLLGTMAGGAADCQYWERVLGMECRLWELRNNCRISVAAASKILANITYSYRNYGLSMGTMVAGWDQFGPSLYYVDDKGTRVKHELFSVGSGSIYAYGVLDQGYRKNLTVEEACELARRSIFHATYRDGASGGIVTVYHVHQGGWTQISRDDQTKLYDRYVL

Homo sapiens = species on record: Homo sapiens; assay: To identify inhibition of the IFN signalling (Jak-Stat) pathway via expression of an eGFP reporter gene under the control of an IFN-stimulated response element (ISRE) containing MxA promoter.; format: functional; conditions: 30 µM
[7] = molecular target: T4, Tyrosyl-tRNA synthetase, putative (Trypanosoma cruzi (strain CL Brener)) (UniProt Q4DSP6); assay: Trypanosoma cruzi tyrosyl tRNA synthetase (TcYRS) _High Tyrosine SOP; format: functional; conditions: 30 µM; note: in the data most compounds retested in dose-response had high values
T4 sequence (whole entry): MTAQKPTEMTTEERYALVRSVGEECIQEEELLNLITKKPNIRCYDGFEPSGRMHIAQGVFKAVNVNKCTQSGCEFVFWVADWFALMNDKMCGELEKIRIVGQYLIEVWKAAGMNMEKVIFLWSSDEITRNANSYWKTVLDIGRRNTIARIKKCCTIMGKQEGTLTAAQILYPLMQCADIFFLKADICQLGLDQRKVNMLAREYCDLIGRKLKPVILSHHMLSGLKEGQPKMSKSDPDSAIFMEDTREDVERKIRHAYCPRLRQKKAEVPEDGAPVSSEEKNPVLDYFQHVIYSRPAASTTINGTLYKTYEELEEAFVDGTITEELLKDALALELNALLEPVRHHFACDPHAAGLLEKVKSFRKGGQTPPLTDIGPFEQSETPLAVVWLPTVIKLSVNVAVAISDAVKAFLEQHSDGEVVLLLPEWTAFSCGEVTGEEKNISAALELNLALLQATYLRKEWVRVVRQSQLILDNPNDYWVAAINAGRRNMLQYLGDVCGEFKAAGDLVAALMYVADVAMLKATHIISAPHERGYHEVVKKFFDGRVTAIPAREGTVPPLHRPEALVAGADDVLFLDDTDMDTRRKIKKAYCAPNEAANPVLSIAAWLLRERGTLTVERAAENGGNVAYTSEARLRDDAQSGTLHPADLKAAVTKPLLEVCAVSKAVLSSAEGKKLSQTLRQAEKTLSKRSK

[8] = molecular target: T4, Tyrosyl-tRNA synthetase, putative (Trypanosoma cruzi (strain CL Brener)); assay: Trypanosoma cruzi tyrosyl tRNA synthetase (TcYRS) SOP; format: functional; conditions: 30 µM
[9] = molecular target: Chromo domain-containing protein 1 (Saccharomyces cerevisiae (strain ATCC 204508 / S288c) (Baker's yeast)) (UniProt P32657); assay: ScCHD-1 Enzyme Inhibition Assay; format: functional; conditions: 30 µM; note: in the data most compounds retested in dose-response had high values
Chromo domain-containing protein 1 (Saccharomyces cerevisiae (strain ATCC 204508 / S288c) (Baker's yeast)), sequence (P32657 whole entry, the tested form may be a part): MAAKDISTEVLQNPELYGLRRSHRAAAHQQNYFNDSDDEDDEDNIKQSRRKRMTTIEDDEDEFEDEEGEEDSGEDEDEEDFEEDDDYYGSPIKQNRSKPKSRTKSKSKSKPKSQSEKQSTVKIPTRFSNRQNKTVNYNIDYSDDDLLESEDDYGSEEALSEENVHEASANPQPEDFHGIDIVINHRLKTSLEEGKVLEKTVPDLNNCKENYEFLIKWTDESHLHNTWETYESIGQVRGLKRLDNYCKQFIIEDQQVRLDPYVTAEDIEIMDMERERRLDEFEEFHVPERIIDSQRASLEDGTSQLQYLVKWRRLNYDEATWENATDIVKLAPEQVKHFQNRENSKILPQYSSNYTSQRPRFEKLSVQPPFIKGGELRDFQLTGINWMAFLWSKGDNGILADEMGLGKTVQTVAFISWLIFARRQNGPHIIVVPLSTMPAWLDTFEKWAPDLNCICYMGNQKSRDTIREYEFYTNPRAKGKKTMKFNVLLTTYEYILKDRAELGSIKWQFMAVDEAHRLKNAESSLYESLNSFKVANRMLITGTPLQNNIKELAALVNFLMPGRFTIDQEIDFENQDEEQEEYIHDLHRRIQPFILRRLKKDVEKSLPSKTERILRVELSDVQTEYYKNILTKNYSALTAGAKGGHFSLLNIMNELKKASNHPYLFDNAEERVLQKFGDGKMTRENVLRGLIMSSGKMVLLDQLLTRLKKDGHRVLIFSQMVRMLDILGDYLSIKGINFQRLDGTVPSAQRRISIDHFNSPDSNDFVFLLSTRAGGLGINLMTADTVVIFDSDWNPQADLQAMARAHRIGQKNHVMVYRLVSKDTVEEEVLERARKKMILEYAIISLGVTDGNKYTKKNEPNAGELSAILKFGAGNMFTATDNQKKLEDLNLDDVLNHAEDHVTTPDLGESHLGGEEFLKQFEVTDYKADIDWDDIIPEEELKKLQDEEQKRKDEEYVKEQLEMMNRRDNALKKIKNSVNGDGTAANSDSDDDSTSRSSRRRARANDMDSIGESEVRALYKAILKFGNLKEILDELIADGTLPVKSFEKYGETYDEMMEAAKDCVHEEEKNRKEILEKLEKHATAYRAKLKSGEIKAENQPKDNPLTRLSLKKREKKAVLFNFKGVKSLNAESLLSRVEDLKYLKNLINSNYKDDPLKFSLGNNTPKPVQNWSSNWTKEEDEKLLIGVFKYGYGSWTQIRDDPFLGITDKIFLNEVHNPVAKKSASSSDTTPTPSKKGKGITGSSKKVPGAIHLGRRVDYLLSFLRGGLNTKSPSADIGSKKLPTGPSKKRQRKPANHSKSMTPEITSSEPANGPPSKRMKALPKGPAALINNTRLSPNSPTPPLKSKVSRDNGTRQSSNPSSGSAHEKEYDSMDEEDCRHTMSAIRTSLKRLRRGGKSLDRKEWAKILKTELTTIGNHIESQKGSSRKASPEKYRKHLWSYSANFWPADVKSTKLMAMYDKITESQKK

Protein translocase subunit SecA (Escherichia coli (strain K12)), sequence (P10408 whole entry): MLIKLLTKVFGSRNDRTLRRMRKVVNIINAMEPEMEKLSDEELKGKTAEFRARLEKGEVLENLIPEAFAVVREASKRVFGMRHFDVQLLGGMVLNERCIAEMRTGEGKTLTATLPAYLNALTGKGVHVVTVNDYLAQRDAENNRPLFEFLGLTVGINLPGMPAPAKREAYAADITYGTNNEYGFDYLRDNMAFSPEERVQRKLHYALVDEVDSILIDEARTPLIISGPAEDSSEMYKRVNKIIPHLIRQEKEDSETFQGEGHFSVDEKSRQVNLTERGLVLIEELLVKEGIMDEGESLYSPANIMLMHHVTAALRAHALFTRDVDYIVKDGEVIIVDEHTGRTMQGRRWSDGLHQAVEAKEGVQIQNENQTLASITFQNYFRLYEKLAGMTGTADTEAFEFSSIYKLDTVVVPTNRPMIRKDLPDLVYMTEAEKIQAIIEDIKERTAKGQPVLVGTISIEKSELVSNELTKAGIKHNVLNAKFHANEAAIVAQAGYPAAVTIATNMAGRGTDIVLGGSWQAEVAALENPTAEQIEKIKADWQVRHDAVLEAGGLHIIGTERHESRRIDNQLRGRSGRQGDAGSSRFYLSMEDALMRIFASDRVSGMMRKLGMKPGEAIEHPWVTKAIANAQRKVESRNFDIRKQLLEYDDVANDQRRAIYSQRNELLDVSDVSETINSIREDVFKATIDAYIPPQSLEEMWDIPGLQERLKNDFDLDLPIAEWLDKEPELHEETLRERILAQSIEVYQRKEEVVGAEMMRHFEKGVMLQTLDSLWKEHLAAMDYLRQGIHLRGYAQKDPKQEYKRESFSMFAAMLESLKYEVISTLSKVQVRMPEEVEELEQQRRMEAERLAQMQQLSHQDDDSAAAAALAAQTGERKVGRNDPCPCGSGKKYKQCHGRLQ

| SMILES | Percent Effect [1] [%] | Percent Effect [2] [%] | Percent Effect [3] [%] | Percent Effect [4] [%] | Percent Effect (Trypanosoma cruzi) [%] | Percent Effect [5] [%] | Percent Effect [6] [%] | Percent Effect (Homo sapiens) [%] | Percent Effect [7] [%] | Percent Effect [8] [%] | Percent Effect [9] [%] |
| --- | --- | --- | --- | --- | --- | --- | --- | --- | --- | --- | --- |
| O=C(NCCCn1cncn1)NCC(c1ccccc1)N1CCCC1 (configuration not stated) | -4.8 | 2.6 | -5.77 | -8.15 | 5.58 | -2.32 | 14.6 | 6.64 | 3.81 | 2.35 | -23.6 |
| O=S1(=O)C[C@@H]2[C@H](C1)N(Cc1cc(Cl)cc(Cl)c1)CCN2CC1CC1 | -4.25 | 8 | -0.723 | -1.32 | -2.24 | 1.56 | 12 | 22.5 | 2.73 | 11.1 | -6.73 |
| O=C(c1ccc(F)cc1)N1C[C@@H]2OCCN(c3ncccn3)[C@@H]2C1 | -5.16 | 5.33 | 3.73 | 9.86 | -5.02 | -19.9 | 5.98 | -2.35 | 2.08 | 15 | -9.01 |
| CCN1CC2(CC1=O)CN(Cc1cnn(C)c1)CCN(C(C)=O)C2 (configuration not stated) | -7.25 | 8.11 | 4.66 | -2.12 | -2.34 | -3.33 | 10.4 | -2.64 | 5.94 | 8.54 | 2.03 |
| c1cncc(OCc2noc3c2CN(Cc2ccoc2)CC3)c1 | -1.69 | 22.7 | -8.08 | -0.376 | 3.93 | -2.99 | 22.7 | 8.21 | 5.29 | 15.4 | -11.2 |
| COc1ccc(NC(=O)CNc2ccc(Br)cc2F)cc1 | -3.43 | 5.26 | 9.89 | 2.32 | -0.487 | 0 | 17.7 | 39.2 | -14.9 | -13 | -4.78 |
| Cc1nc(C)n(CC2CCCN(Cc3nc(C)c(C)o3)C2)n1 (configuration not stated) | -2.17 | 21.6 | -13.9 | -7.46 | 2.92 | -12.8 | 17.7 | 7.96 | 1.48 | 23.5 | -11 |
| Cc1ccc(CN2CCCC3(CCN(S(C)(=O)=O)C3)C2)o1 (configuration not stated) | -3.67 | 8 | 11.7 | 5.08 | -1.97 | -4.43 | 3.96 | 15.2 | 6.38 | 14.1 | -3.22 |
| Cc1nc2c(c(NC3CC3)n1)CCN(C(=O)C(C)(C)O)CC2 | -2.61 | 10.8 | 2.64 | -8.96 | -4.99 | -0.319 | 28 | 23.3 | 3.24 | 7.69 | -1.94 |
| CCc1nccc(CN2CCCC(c3nn(C)c(=O)n3CC)C2)n1 (configuration not stated) | -3.27 | 8.11 | -2.62 | 37.3 | 2.64 | 8.19 | -1.63 | 2.84 | 4.3 | 13.6 | -3.17 |
| CCOCc1ncn2c1CN(C(=O)Nc1cccc(C)c1)CC2 | -0.857 | -173 | 3.58 | 1.03 | -2.54 | 0.417 | 9.21 | 2.31 | 12.9 | 13.4 | 1.64 |
| Cc1noc(C(C)N2CCN(CC(=O)N3CCOCC3)CC2)n1 (configuration not stated) | -5.15 | 10.5 | -3.04 | -5.34 | 5.55 | -4.73 | -3.93 | -8.61 | 2.13 | 10.4 | -15.2 |
| CNC(=O)N1C[C@H]2CC[C@@]3(N=C(c4ccccc4)NC3=O)[C@H]2C1 | -5.03 | 2.6 | 0.951 | 7.17 | 9.73 | -67.6 | 9.48 | 12.9 | 2.15 | 11.1 | -1.88 |
| CC(C)CCN1CCC2(CC1)CN(C(=O)c1cnccn1)CCO2 | -4.82 | 2.67 | 2.65 | 7.36 | 0.772 | -57.9 | 0.855 | -13.7 | 4.17 | 12.5 | -3.24 |
| O=C(NCCCNC(=O)c1cccc(O)c1)NCc1ccccc1F | -2.42 | 15.8 | 0.229 | 0.609 | 2.63 | -5.92 | 14.9 | 1.72 | 3.19 | 15.6 | -3.65 |
| Cc1cnn(CCNCc2csc(C)n2)c1 | -1.46 | -5.33 | -1.53 | -3.7 | -0.876 | -2.6 | 7.5 | 1.61 | 3.83 | 6.17 | 0.841 |
| Cc1cc(C(C)NC(=O)N2CCC(n3cncn3)CC2)c(C)s1 (configuration not stated) | -4.4 | 7.59 | -0.225 | 9.65 | 1.23 | -2.28 | -4.01 | 3.67 | 1.48 | 3.8 | -3.57 |
| c1ccc(-c2ccc3nc(C4CCN(CC5CC5)CC4)nn3c2)cc1 | 4.34 | -5.48 | 2.06 | 4.55 | 0.992 | 3.99 | 6.08 | -16.5 | 4.17 | 3.7 | 0.798 |
| Fc1ccc(CN2CC[C@H]3O[C@@H](COCC4CCOCC4)CC[C@H]32)cc1 | -5.06 | 5.33 | 10.6 | -6.01 | -7.48 | -0.233 | 3.08 | 17.6 | -1.06 | -1.28 | -7.73 |
| Cn1cc(CN2CC[C@@H]3O[C@H](C(=O)N4CCOCC4)C[C@@H]32)cn1 | 1.91 | -2.7 | 0.801 | -2.48 | -3.91 | 2.5 | -0.0845 | -20.5 | -46.5 | -3.66 | 4.62 |
| O=C(Cc1cccc(F)c1)N1CCCCC1c1ccn2ccnc2n1 (configuration not stated) | -5.83 | -4.05 | 14.6 | 3.14 | -3.16 | -4.41 | 5.3 | 10.2 | -4.3 | -9.09 | -10.5 |
| CCN(CC1CCCO1)C(=O)Nc1ccc(F)cc1OC (configuration not stated) | -3.45 | 17.7 | -6.96 | 10.6 | 6.14 | 3.8 | 4.5 | -28.1 | 4.43 | 16.5 | -7.51 |
